Screening results deposited in PubChem by National Center for Advancing Translational Sciences (NCATS).
FEN1 inh: qHTS Assay for the Inhibitors of Human Flap endonuclease 1 (FEN1); Potency, µM (titrated, usually from 114 µM), actives largely listed as inhibitors; Recombinant FEN1 flap cleavage, fluorescence, 15 min; 390,000 compounds, 0.35% hits; AID 588795, 2011; P39748; also: nearly all actives have a fitted effect of over 65% in size
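FEN1 at 10 nM preincubated with compounds 15 min at room temperature, then flap DNA substrate added at 50 nM final. Signal read at 0 and 15 min; concentration-response fitted with four-parameter Hill equation.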
WRN inhibitor: qHTS for Inhibitors of WRN Helicase | Bifunctional 3'-5' exonuclease/ATP-dependent helicase WRN (Homo sapiens), Q14191 | WRN helicase unwinding, fluorescent forked duplex, kinetic | Potency, µM (series often up to 114 µM), actives largely listed as inhibitors | 360,000 compounds, 0.46% hits | AID 651768, 2012; also: nearly all actives have a fitted effect of over 55% in size
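Enzyme (20 nM final) and test compound sit together 15 min at room temperature before substrate addition. Substrate is a single-forked duplex oligonucleotide (100 nM) labelled with fluorophore and quencher, with 2 mM ATP; helicase unwinding raises red fluorescence, read kinetically.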
POLB inh: qHTS Assay for Inhibitors of DNA Polymerase Beta. 340,000 compounds, 1.3% hits. P06746. Pol beta primer extension/strand displacement, fluorescence kinetic. Potency, µM (highest dose often 114 µM), most hits filed as inhibitors
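10 nM enzyme + cpd, 15 min RT; start with substrate 50 nM final; read 0 min and after 10 min RT. Corrected, normalized data; 4-parameter Hill curve fit.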
Pol iota inh: qHTS for Inhibitors of Polymerase Iota; DNA polymerase iota (Homo sapiens), Q9UNA4; Pol iota fluorescent replication assay, 10 min; Potency, µM (top dose mostly 115 µM), hits mostly inhibitors; 390,000 compounds, 1% hits
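Pol iota at 10 nM preincubated 15 min with compounds at room temperature; reaction started with fluorescent substrate, 50 nM final. Fluorescence read kinetically at 0 and 10 min; buffer-only wells as negative control.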
Pol kappa inh-1: qHTS for Inhibitors of Polymerase Kappa | purified Pol kappa, fluorescent DNA synthesis assay, 10 min | Potency, µM (titrated, usually from 107 µM), hits mostly inhibitors | 400,000 compounds, 0.53% hits
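Pol kappa 10 nM + cpd, 15 min RT; start w/ substrate 50 nM final; fluorescence kinetic read, 0 and 10 min. Neg ctrl: buffer, no enzyme.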
Pol eta inh-1: qHTS for Inhibitors of Polymerase Eta. Potency, µM (titrated, usually from 114 µM), usual class: inhibitors. recombinant Pol eta, fluorescent DNA replication assay. AID 588591, 2011. 390,000 compounds, 1.2% hits
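Pol eta at 10 nM preincubated with compounds 15 min at room temperature; reaction started with fluorescent substrate (50 nM final) and read kinetically at 0 and 10 min.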
GALK confirm: Confirmation Assay for Inhibitors of Human Galactokinase (GALK) | shares compounds with Pol eta inh-1 | 150 compounds, 70% hits | AID 2015, 2009 | purified GALK, Kinase-Glo ATP depletion luminescence | Potency, µM (highest dose often 115 µM), most hits filed as inhibitors
GALK redox cs: Confirmatory Assay for Inhibitors of Human Galactokinase (GALK): Phenol-HRP redox assay counterscreen. shares compounds with Pol eta inh-1. Phenol red-HRP H2O2 redox cycling, absorbance 600 nm. Potency, µM (titrated, usually from 115 µM), usual class: inhibitors. 150 compounds, 40% hits
HEK293 viability: Secondary Assay for Inhibitors of Human Galactokinase (GALK): HEK-293 Cell Viability Assay | AID 2547, 2010 | 170 compounds, 10% hits | shares compounds with Pol eta inh-1 | Potency, µM (titrated, usually from 46.1 µM), usual class: inhibitors | HEK-293 viability, ATP luminescence (CellTiter-Glo), 24/48 h
Pol kappa inh-2: qHTS for Inhibitors of Polymerase Kappa: Confirmatory Assay for Cherry-picked Compounds; shares compounds with Pol eta inh-1; 920 compounds, 76% hits; Potency, µM, hits mostly inhibitors; purified Pol-kappa, fluorescent strand-displacement substrate
Pol eta inh-2: qHTS for Inhibitors of Polymerase Eta: Confirmatory Assay for Cherry-picked Compounds; shares compounds with Pol eta inh-1; Pol eta primer extension, TAMRA/BHQ fluorescence, 10 min; 2,600 compounds, 64% hits; Potency, µM, actives largely listed as inhibitors; AID 720502, 2013
Of the large screens only hits and unclear results are named; the others gave an inactive call (follow-up assays come after a bar, where shown). Shown are actives, neighbours in structure and some others; about 2.4% of the full set was active somewhere. Calls follow the shape of the dose curve; as a rule, active = well fitted curve in the direction sought with a large enough effect; inconclusive = small, poorly fitted or top-dose-only effect, or another doubt; inactive = no such curve, though single readings can be large; an effect the other way counts as inactive or inconclusive.

N#C/C(=C\c1ccccc1C(=O)O)c1nc2ccccc2[nH]1	none
COc1ccc(-n2nnnc2C(c2ccccc2)N2CCN(C/C=C/c3ccccc3)CC2)cc1 (stereo not drawn)	none (no result: FEN1 inh, POLB inh, Pol iota inh, Pol kappa inh-1, Pol eta inh-1)
C[C@@H]1O[C@@H](O[C@@H]2C(=O)c3c(O)cc(O)cc3O[C@H]2c2ccc(O)c(O)c2)[C@H](O)[C@H](O)[C@H]1O	none (no result: POLB inh)
Cc1cc(C(=O)N/N=C/c2cc(Br)c(Br)o2)n[nH]1	WRN inhibitor inconclusive, POLB inh 45µM, Pol iota inh 14µM, Pol kappa inh-1 79µM, Pol eta inh-1 18µM | Pol kappa inh-2 47 | Pol eta inh-2 60
COc1ccc(OCC(=O)N/N=C/c2cccn2-c2cccc(C(=O)O)c2)cc1	WRN inhibitor inconclusive, Pol iota inh 10µM, Pol kappa inh-1 79.4µM, Pol eta inh-1 5.01µM (no result: POLB inh) | Pol kappa inh-2 21.2 | Pol eta inh-2 30.1
N[C@H](CO)Cc1cnc[nH]1	none (no result: FEN1 inh, WRN inhibitor, POLB inh, Pol iota inh, Pol eta inh-1)
CN(Cc1ccccc1)C(=O)CSc1nnc(-c2cccc(Cl)c2)o1	none (no result: WRN inhibitor, Pol eta inh-1)
COc1ccc(S(=O)(=O)N(Cc2nc(-c3ccc(Cl)cc3)no2)C2CCCCC2)cc1	none (no result: WRN inhibitor)
Cc1c(CCC(=O)O)c(=O)oc2c(C)c3occ(-c4ccc(Cl)cc4)c3cc12	FEN1 inh inconclusive, WRN inhibitor 56µM, POLB inh 22µM, Pol iota inh 13µM, Pol kappa inh-1 89µM, Pol eta inh-1 22µM | Pol eta inh-2 inconclusive
CN(C)c1ccc(-c2cncnc2NCc2ccccc2)cc1	none (no result: FEN1 inh, WRN inhibitor, POLB inh, Pol iota inh, Pol eta inh-1)
Cc1cccc(N=C2NC(=O)/C(=C/C=C/c3ccco3)S2)c1	FEN1 inh inconclusive, WRN inhibitor inconclusive, POLB inh 20µM, Pol iota inh 18µM, Pol kappa inh-1 inconclusive, Pol eta inh-1 20µM | Pol eta inh-2 inconclusive
CCOC(=O)C1(Cc2cccc(F)c2)CCN(C(=O)COC)CC1	none | GALK confirm inactive | GALK redox cs inactive | HEK293 viability inactive
COc1cccc(C2N=C(Nc3nc4ccccc4o3)NC3=C2C(=O)CC(C)(C)C3)c1 (stereo not drawn)	none (no result: FEN1 inh, WRN inhibitor, POLB inh, Pol iota inh, Pol kappa inh-1, Pol eta inh-1) | HEK293 viability inactive
COc1ccc2cc(C(=O)NCc3ccccc3)c(=Nc3ccc(C(=O)O)cc3)oc2c1	Pol eta inh-1 32µM | Pol eta inh-2 inconclusive
CC1CCC(O)C/C1=C\C=C1/CCCC2(C)C1CCC2C(C)/C=C/C(C)C(C)C (stereo not drawn)	none (no result: FEN1 inh, WRN inhibitor, POLB inh, Pol iota inh, Pol eta inh-1)
